This passage reports growth results from PubChem BioAssay (NCI).

Test systems include NCI-H23 lung; NCI-H226 lung; NCI-H322M lung; HOP-62 NSCLC; NCI-H460 lung; HOP-92 NSCLC; NCI-H522 lung; 786-0 renal; COLO 205 colon; DU-145 prostate; K-562 leukemia; MALME-3M melanoma; MDA-MB-231 breast; SF-268 CNS; SF-295 CNS; SF-539 CNS; UACC-257 melanoma; M14 melanoma; A549/ATCC NSCLC; RXF 393 renal.
Common to all, as to experiment: NCI-60 one-dose screen, 48 h (100 = growth as untreated, 0 = no growth, -100 = all killed)
Conditions in all cases: 10 µM unless noted

Structures are written as SMILES. This is part of a sample that, as a whole, favours compounds with a hit. Of some 83,000 tested, about 20% had one in any assay.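 Treatment: one concentration, 48 hours, 96-well format. Scoring: percent growth, with anything below 10 considered active.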 Unmarked numbers belong to inactive results. Activity calls are given as the source filed them.

As for `Cc1ccc(C2CC(c3cccc(Nc4ccncc4)c3)=NN2c2ccccc2)cc1` (configuration not stated), the growth was -69.3% (active) with NCI-H23 lung; 28.9% in the experiment on NCI-H226 lung; -87.4% (active) in the experiment on NCI-H322M lung; -67% (active) in the experiment on HOP-62 NSCLC; -77.8% (active) with NCI-H460 lung; -90.7% (active) with HOP-92 NSCLC. Also, the growth in the experiment on NCI-H522 lung is -65.1% (active); with 786-0 renal, 22.1%; in the experiment with COLO 205 colon it was -69% (active); with DU-145 prostate, -72.2% (active); in the experiment on K-562 leukemia, -15.6% (active); with MALME-3M melanoma it was -92.8% (active). Further, the growth in the experiment with MDA-MB-231 breast is -87.9% (active); in the experiment on SF-268 CNS it was -73.1% (active); with SF-295 CNS, -91.3% (active); in the experiment on SF-539 CNS it was -96.9% (active); with UACC-257 melanoma, -55.7% (active); in the experiment on M14 melanoma, -49.8% (active).

For `COc1cc2c(cc1[N+](=O)[O-])-c1ccc([N+](=O)[O-])cc1/C2=N\O`, the growth in the experiment on NCI-H23 lung was 88.2%; in the experiment on NCI-H226 lung it was 66%; in the experiment with NCI-H322M lung it was 113%; in the experiment with HOP-62 NSCLC, 110%; with NCI-H460 lung, 84%; in the experiment on HOP-92 NSCLC, 100%. Also, the growth with A549/ATCC NSCLC was 83.5%; in the experiment with 786-0 renal, 79.6%; in the experiment on COLO 205 colon, 79.6%; in the experiment with DU-145 prostate it was 120%; with K-562 leukemia it was 88.7%; with MALME-3M melanoma, 116%. The growth in the experiment with MDA-MB-231 breast is 87.4%; with RXF 393 renal it was 79.8%; in the experiment with SF-268 CNS, 89.6%; in the experiment with SF-295 CNS, 77.2%; in the experiment on SF-539 CNS, 84.9%; with UACC-257 melanoma it was 97.9%. In addition, the growth in the experiment with M14 melanoma was 93.9%.

Consider `COc1cc(CCNc2nc3cc(N)cc(N)c3nc2-c2ccccc2)cc(OC)c1`, for which the growth was 19.3% in the experiment on NCI-H23 lung; 90.5% with NCI-H226 lung; 23.8% in the experiment on NCI-H322M lung; -35.1% (active) in the experiment on HOP-62 NSCLC; 34.1% with NCI-H460 lung; -71.2% (active) with HOP-92 NSCLC. Further, the growth is 78.3% with A549/ATCC NSCLC; -60% (active) with 786-0 renal; -60.8% (active) in the experiment on COLO 205 colon; 85.7% with DU-145 prostate; -71.2% (active) with K-562 leukemia; -66.4% (active) in the experiment on MALME-3M melanoma. Besides, the growth in the experiment on MDA-MB-231 breast is -22.6% (active); with RXF 393 renal it was -64.4% (active); in the experiment on SF-268 CNS, 7.74% (active); in the experiment with SF-295 CNS, 60.8%; in the experiment on SF-539 CNS, -31.7% (active); in the experiment on UACC-257 melanoma, 88.9%. Also, the growth in the experiment with M14 melanoma was -32.8% (active).

For the compound `COc1ccc(Cn2nc(-c3ccccc3)c3c2CCc2cnoc2-3)cc1`, the growth in the experiment on NCI-H23 lung was 60.3%; with NCI-H226 lung, 105%; with NCI-H322M lung it was 101%; in the experiment on HOP-62 NSCLC it was 83.5%; with NCI-H460 lung, 80.5%; in the experiment on HOP-92 NSCLC it was 61.1%. Also, the growth was 69.4% in the experiment with A549/ATCC NSCLC; 79.4% with 786-0 renal; 88.6% with COLO 205 colon; 96.9% in the experiment on DU-145 prostate; 36.3% with K-562 leukemia; 109% in the experiment with MALME-3M melanoma. The growth was 55.6% in the experiment with MDA-MB-231 breast; 81% with SF-268 CNS; 59.5% in the experiment on SF-295 CNS; 85.4% in the experiment with SF-539 CNS; 90.9% with UACC-257 melanoma; 89.2% in the experiment on M14 melanoma.

With `O=C1Nc2cc(-c3ccncc3)ccc2/C1=C/c1ccc[nH]1`, the growth in the experiment with NCI-H23 lung was 58.5%; with NCI-H226 lung it was 78.5%; in the experiment with NCI-H322M lung it was 84%; with HOP-62 NSCLC it was 105%; in the experiment on NCI-H460 lung, 98.9%; in the experiment with HOP-92 NSCLC it was 104%. Moreover, the growth is 101% with A549/ATCC NSCLC; 102% in the experiment on 786-0 renal; 112% in the experiment with COLO 205 colon; 88.1% with DU-145 prostate; 98.3% in the experiment with K-562 leukemia; 65.8% in the experiment with MALME-3M melanoma. For the same compound, the growth in the experiment on MDA-MB-231 breast was 65.2%; with RXF 393 renal, 93.1%; in the experiment on SF-268 CNS it was 94.5%; in the experiment with SF-295 CNS, 102%; with SF-539 CNS, 91.9%; in the experiment on UACC-257 melanoma, 114%. Moreover, in the experiment with M14 melanoma, the growth was 91.9%.

As to `CC1(c2ccccc2)NC(=O)N(CC(=O)Nc2cccc(I)c2)C1=O` (configuration not stated), the growth with NCI-H23 lung was 95.3%; with NCI-H226 lung, 72.2%; in the experiment on NCI-H322M lung, 83.8%; in the experiment with HOP-62 NSCLC, 76.7%; with NCI-H460 lung, 93.3%; in the experiment on HOP-92 NSCLC, 60.1%. The growth in the experiment with A549/ATCC NSCLC was 87.6%; in the experiment on 786-0 renal, 95.3%; in the experiment on COLO 205 colon, 106%; in the experiment with DU-145 prostate, 106%; with K-562 leukemia it was 91.7%; in the experiment with MALME-3M melanoma it was 75.3%. The growth in the experiment with MDA-MB-231 breast was 75%; in the experiment on SF-268 CNS it was 89.7%; with SF-295 CNS, 94%; in the experiment with SF-539 CNS, 89.9%; with UACC-257 melanoma, 84.9%; in the experiment with M14 melanoma, 102%.

As for `CC(C)(C#N)N1CCN(c2ccccc2Cl)CC1`, the growth was 98.8% with NCI-H23 lung; 103% with NCI-H226 lung; 94.8% in the experiment with NCI-H322M lung; 102% in the experiment on HOP-62 NSCLC; 104% in the experiment on NCI-H460 lung; 98% with HOP-92 NSCLC. Besides, the growth in the experiment with A549/ATCC NSCLC was 95.1%; in the experiment on 786-0 renal, 97.9%; in the experiment with COLO 205 colon, 113%; in the experiment on DU-145 prostate it was 105%; in the experiment on K-562 leukemia it was 96.4%; in the experiment on MALME-3M melanoma it was 91.2%. Moreover, the growth in the experiment with MDA-MB-231 breast was 110%; in the experiment on RXF 393 renal, 118%; in the experiment with SF-268 CNS it was 101%; in the experiment on SF-295 CNS, 97.2%; in the experiment with SF-539 CNS, 96.8%; in the experiment with UACC-257 melanoma, 92.1%. The growth in the experiment with M14 melanoma was 99.2%.

With `O=C(Nc1sc2c(c1C(=O)O)CCCC2)c1cccc(C(F)(F)F)c1`, the growth with NCI-H23 lung was 90.1%; in the experiment on NCI-H226 lung it was 103%; with NCI-H322M lung, 95%; in the experiment on HOP-62 NSCLC, 104%; in the experiment on NCI-H460 lung, 78.5%; in the experiment with HOP-92 NSCLC it was 79.2%. Further, the growth in the experiment on NCI-H522 lung is 78.7%; in the experiment with 786-0 renal, 94%; with COLO 205 colon, 113%; in the experiment on DU-145 prostate, 94.2%; in the experiment on MALME-3M melanoma it was 99.9%; in the experiment on MDA-MB-231 breast, 94%. Also, the growth in the experiment on SF-268 CNS is 94.9%; with SF-295 CNS, 85.1%; in the experiment on SF-539 CNS, 93.4%; with UACC-257 melanoma, 80.7%; with M14 melanoma, 98.8%.
